Experimental findings from PubChem BioAssay (NCATS) are described below.

SMILES strings stand for the structures. Records with an inconclusive call do not appear. Active and inactive are the calls of the source. Unless noted, calls follow the shape of the dose curve; as a rule, active = well fitted curve in the direction sought with a large enough effect; inconclusive = small, poorly fitted or top-dose-only effect, or another doubt; inactive = no such curve, though single readings can be large; an effect the other way counts as inactive or inconclusive.

Experiment [1] can be described thus: AP1 Signaling Pathway (AID 357; active = well fitted curve in either direction with a large enough effect, not every such curve was filed as active;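 also: ME-180 reporter cells stimulated with EGF at its EC50 level; % is scaled to controls: 0 for no effect and ±100 for the full control effect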). In a few lines:
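In this screen, ME-180 cells in Opti-MEM with 0.5% dialyzed FBS received EC50 EGF and compound titrations for 5 h. AP-1 reporter beta-lactamase was detected via CCF4 ratio, giving AC50 for positive and negative modulators.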

For experiment [2], the target named is Cytochrome P450 1A2 (Homo sapiens) (UniProt P05177). Nature of the experiment: p450-cyp1a2 (AID 410; calls by dose curve; also: potency is read from the fitted curve at half-maximal effect;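 as to activity change, negative = inhibition: -100% = full effect of reference inhibitor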). In a few lines:
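20nM CYP1A2, 100uM Luciferin-ME (=Km), 100mM KPO4; cpd 10 min RT; +NADPH regen, 60 min RT; stop/detect 20 min; luminescence. Normalized to furafylline 57 uM = full inhibition.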

Experiment [3] is described as follows: NFAT Signaling Pathway (AID 444; active = well fitted curve in either direction with a large enough effect, not every such curve was filed as active;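 also: carbachol stimulus at about its EC50 of 1 µM final; % is scaled to controls: 0 for no effect and ±100 for the full control effect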). The settings on record: Jurkat NFAT-bla M1, carbachol, beta-lactamase ratio, 5 h; at 17.2 µM (top of the series) unless noted. In a few lines: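 Jurkat cells with NFAT-driven β-lactamase reporter and co-expressed M1 receptor, stimulated with carbachol (final 1 uM, ~EC50), compound titration, 5 h at 37 °C. CCF4 loaded 1 h at RT; 460/530 nm ratio gave %activity and AC50.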

Experiment [4] is described as follows: Stat Signaling Pathway (AID 446; active = well fitted curve in either direction with a large enough effect, not every such curve was filed as active;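 also: ME-180 cervical cancer cells given 40 pM IL-6 alongside compound; SIE-controlled beta-lactamase reporter measured as 460/530 nm FRET emission ratio; % is scaled to controls: 0 for no effect and ±100 for the full control effect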). The method, boiled down: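 Compound effects on IL-6-induced STAT reporter activity were measured in ME-180 cells. After overnight culture, cells were co-treated with 40 pM IL-6 for 5 hrs before beta-lactamase substrate loading at room temperature.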
Experiment [5] addresses Glucocorticoid receptor (Homo sapiens) (UniProt P04150). Nature of the experiment: GR-GFP Redistribution (AID 450;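 active = compounds whose dose series gives a full or clear partial fitted curve of increased nuclear translocation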; also: potency is read from the fitted curve at half-maximal effect). Particulars: U2OS GR-GFP nuclear translocation, laser cytometry, 2 h.
Experiment [6] shares this target. Put plainly: GR-EFC Redistribution (AID 451; calls by dose curve; also: potency is read from the fitted curve at half-maximal effect). The settings on record: CHO-K1 GR-EFC translocation, beta-gal luminescence, 2 h. The method, boiled down: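 CHO-K1 cells expressing nuclear EA and GR-ED fragments of b-gal; compounds titrated up to 46 uM final, 2 h at 37 C. GR nuclear translocation read as complemented b-gal luminescence after 1 h RT detection.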
The target of experiment [7] is Mitogen-activated protein kinase 10 (Mus musculus) (UniProt Q61831). Put plainly: JNK3 AlphaScreen Assay (AID 530; active = well fitted curve in either direction with a large enough effect, not every such curve was filed as active;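 also: kinase came from lysate of stimulated human HepG2 cells; signal reports phosphorylation of biotinylated GST-cJun 1-79 at Ser73 with 10 µM ATP; % is scaled to controls: 0 for no effect and ±100 for the full control effect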). In a few lines:
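HepG2 lysate (IL-1b/TNFa pre-activated) + biotin-GST-cJun 1-79 + anti-pSer73 cJun; cpd titration, 15 min RT; ATP 10 uM start; Tris pH 7.6, MgCl2, DTT, vanadate; beads in EDTA buffer; AlphaScreen.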
In general terms: In Alpha technology, singlet oxygen from a donor bead excites a nearby acceptor bead.

Experiment [8] in a line: qHTS Assay for Lipid Storage Modulators (AID 1519; calls by dose curve). The settings on record: Drosophila S3 cells, BODIPY lipid droplet/cell ratio, laser cytometry, cells loaded with oleic acid. The method, boiled down: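 Cells seeded at 5,000 per well were treated with compounds over a concentration series and loaded with oleic acid (400 uM, as added). Lipid droplet fluorescence (488 nm excitation, 500-530 nm channel) was read by laser-scanning cytometry and normalized to 20 uM Triacsin C.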
For orientation: qHTS replaces the single test concentration by a dilution series.

In experiment [9] the target is Ubiquitin carboxyl-terminal hydrolase 1 (Homo sapiens) (UniProt O94782). Nature of the experiment: Inhibitors of USP1/UAF1: Pilot qHTS (AID 504865).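 Also: rhodamine fluorescence freed from ubiquitin-rhodamine substrate followed over time; top concentration of the series differs between compounds; % is scaled to controls: 0 for no effect and ±100 for the full control effect; nearly all actives have a fitted effect of over 35% in size.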 The method, boiled down: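 Kinetic fluorescence assay: 1nM USP1/UAF1, 15 min compound preincubation, then 150nM Ub-Rho; 480/540 nm.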
Sequence of Ubiquitin carboxyl-terminal hydrolase 1 (Homo sapiens) (O94782 whole entry, looked up): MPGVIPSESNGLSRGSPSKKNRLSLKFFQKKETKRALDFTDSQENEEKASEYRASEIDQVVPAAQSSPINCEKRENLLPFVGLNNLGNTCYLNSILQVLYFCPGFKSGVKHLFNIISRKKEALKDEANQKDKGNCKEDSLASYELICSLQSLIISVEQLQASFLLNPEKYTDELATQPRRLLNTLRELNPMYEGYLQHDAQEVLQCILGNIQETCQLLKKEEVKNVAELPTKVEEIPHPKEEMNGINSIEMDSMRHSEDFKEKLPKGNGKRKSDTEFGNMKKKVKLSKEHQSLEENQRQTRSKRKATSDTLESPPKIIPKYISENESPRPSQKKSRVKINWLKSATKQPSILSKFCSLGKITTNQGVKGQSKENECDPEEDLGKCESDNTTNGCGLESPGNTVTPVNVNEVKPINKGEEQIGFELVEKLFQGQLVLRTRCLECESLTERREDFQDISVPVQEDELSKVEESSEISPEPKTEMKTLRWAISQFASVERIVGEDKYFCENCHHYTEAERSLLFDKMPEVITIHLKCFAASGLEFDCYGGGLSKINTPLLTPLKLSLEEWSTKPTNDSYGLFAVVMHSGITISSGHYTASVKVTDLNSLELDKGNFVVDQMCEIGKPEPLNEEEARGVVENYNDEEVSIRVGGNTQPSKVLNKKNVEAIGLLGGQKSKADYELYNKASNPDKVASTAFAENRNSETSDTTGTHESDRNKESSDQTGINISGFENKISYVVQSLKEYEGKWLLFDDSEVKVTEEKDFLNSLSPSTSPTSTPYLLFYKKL
Experiment [10] concerns the target 3',5'-cyclic-AMP phosphodiesterase 4B (Homo sapiens) (UniProt Q07343). Nature of the experiment: qHTS Assay for Inhibitors of PDE-IV (AID 607; active = well fitted activation curve with a large enough effect in the main read-out, with a control signal flat, not every such curve was filed as active; also: % of control where 0% means no effect). In a few lines:
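ACTOne HEK293 cells carry a modified cAMP-gated CNG channel and express endogenous PDE4; plated 1000 cells/well, compounds up to 22.9 uM final. Membrane-potential dye fluorescence (ex 535/em 590) was read; parental cells received 10 uM forskolin + 100 uM RO 20-1724.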

A short description of experiment [11]: S16 Schwann cell viability assay (CellTiter-Glo assay) (AID 624031).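 Also: cellular ATP luminescence as a viability measure; plate controls were DMSO-treated cells for no effect and cell-free wells for full effect; nearly all actives have a fitted effect of over 70% in size.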 In a few lines: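 Luminescent ATP read-out (CellTiter-Glo) after 24 h compound exposure of native S16 rat Schwann cells at 37 °C. Signals were normalized between cell-free wells and DMSO-treated cells, set as 0% activity.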
(In general: In ATP-based viability assays light output follows the ATP content of the culture.)

A short description of experiment [12]: S16 Schwann cell PMP22 intronic element firefly luciferase assay (AID 624032).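 Also: plate controls were DMSO for no effect and PTC124 positive control mean for full effect; nearly all actives have a fitted effect of over 30% in size.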 The method, boiled down:
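Rat S16 Schwann cells stably carrying firefly luciferase driven by a PMP22 intronic element, in 10% FBS, treated 24 h at 37 C. ONE-Glo luminescence normalized to PTC124 control and DMSO (0%); curves classed by r2, magnitude and activity.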

Experiment [13] in a line: qHTS profiling for inhibitors of Plasmodium falciparum proliferation (AID 504749).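 Also: 0% = DMSO vehicle and full inhibition = artemisinin control; nearly all actives have a fitted effect of over 60% in size.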 The settings on record: P. falciparum in erythrocytes, SYBR Green DNA, 72 h, at 12.8 µM (top of the series). In a few lines:
(§1)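 SYBR Green fluorescence (ex 485 nm, em 535 nm) reports parasite DNA after 72 h compound exposure of infected red cells at 0.3% parasitemia, 2.5% hematocrit; signal normalized to 0.29 uM artemisinin and vehicle wells.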

Experiment [14] relates to 3D7. The experiment is described as above. Particulars: P. falciparum in erythrocytes, SYBR Green DNA, 72 h; series mostly up to 12.8 µM. The method, boiled down: as §1
Experiment [15] concerns AS120. Described as above. Particulars: P. falciparum in erythrocytes, SYBR Green DNA, 72 h; series mostly up to 12.8 µM. In a few lines:
as §1

The subject of experiment [16] is ATS189. Described as above. Particulars: P. falciparum in erythrocytes, SYBR Green DNA, 72 h; series mostly up to 12.8 µM. In a few lines: as §1
Experiment [17] has as its system CP217. Described as above. Particulars: P. falciparum in erythrocytes, SYBR Green DNA, 72 h; series mostly up to 12.8 µM. In a few lines: as §1
In experiment [18] the test system is CP247. The description is as above. The settings on record: P. falciparum in erythrocytes, SYBR Green DNA, 72 h; series mostly up to 12.8 µM. In a few lines: as §1
The subject of experiment [19] is CP250. Described as above. Particulars: P. falciparum in erythrocytes, SYBR Green DNA, 72 h; series mostly up to 12.8 µM. In a few lines:
as §1

For experiment [20], the system named is SC27B. Described as above. Particulars: P. falciparum in erythrocytes, SYBR Green DNA, 72 h; series mostly up to 12.8 µM. The method, boiled down: as §1
[21] abbreviates: measured here: cell count channel max response.
The mark [22] stands for this setting: measured here: lipid channel max response.

Sequence of Cytochrome P450 1A2 (Homo sapiens) (P05177 whole entry, looked up): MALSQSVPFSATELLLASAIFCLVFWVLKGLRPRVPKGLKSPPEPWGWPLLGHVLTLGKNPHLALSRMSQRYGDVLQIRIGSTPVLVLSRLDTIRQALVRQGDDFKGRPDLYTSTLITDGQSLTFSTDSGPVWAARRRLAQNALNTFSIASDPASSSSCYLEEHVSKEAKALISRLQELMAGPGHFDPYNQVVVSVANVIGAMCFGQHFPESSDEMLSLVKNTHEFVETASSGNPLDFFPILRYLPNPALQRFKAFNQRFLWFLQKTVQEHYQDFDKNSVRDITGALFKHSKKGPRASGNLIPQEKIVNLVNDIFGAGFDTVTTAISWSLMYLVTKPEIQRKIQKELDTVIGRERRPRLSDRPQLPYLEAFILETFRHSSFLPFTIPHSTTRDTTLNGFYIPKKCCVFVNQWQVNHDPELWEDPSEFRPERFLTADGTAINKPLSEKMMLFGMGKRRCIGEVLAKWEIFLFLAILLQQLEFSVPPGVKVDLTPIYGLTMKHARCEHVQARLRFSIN
Sequence of Glucocorticoid receptor (Homo sapiens) (P04150 whole entry, looked up, the tested form may be a part): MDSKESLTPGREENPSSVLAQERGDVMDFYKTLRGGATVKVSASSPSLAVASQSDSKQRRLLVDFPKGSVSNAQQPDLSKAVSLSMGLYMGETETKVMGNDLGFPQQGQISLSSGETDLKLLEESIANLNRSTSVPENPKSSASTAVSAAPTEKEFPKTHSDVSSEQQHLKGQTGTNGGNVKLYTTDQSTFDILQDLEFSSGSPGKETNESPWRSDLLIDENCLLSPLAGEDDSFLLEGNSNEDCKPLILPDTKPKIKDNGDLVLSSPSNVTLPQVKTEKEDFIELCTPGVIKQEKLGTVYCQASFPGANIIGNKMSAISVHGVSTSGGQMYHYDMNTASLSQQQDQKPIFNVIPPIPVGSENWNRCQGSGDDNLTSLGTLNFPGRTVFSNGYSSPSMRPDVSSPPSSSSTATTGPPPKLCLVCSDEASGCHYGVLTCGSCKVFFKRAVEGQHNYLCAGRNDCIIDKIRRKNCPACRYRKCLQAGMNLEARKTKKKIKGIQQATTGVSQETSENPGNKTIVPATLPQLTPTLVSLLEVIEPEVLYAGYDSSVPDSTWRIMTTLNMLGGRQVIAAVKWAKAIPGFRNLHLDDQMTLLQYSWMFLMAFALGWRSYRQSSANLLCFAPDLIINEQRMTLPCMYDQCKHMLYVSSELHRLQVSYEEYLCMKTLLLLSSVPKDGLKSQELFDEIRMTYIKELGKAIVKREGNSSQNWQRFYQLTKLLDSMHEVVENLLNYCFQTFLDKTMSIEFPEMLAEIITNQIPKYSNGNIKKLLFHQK
Sequence of 3',5'-cyclic-AMP phosphodiesterase 4B (Homo sapiens) (Q07343 whole entry, looked up): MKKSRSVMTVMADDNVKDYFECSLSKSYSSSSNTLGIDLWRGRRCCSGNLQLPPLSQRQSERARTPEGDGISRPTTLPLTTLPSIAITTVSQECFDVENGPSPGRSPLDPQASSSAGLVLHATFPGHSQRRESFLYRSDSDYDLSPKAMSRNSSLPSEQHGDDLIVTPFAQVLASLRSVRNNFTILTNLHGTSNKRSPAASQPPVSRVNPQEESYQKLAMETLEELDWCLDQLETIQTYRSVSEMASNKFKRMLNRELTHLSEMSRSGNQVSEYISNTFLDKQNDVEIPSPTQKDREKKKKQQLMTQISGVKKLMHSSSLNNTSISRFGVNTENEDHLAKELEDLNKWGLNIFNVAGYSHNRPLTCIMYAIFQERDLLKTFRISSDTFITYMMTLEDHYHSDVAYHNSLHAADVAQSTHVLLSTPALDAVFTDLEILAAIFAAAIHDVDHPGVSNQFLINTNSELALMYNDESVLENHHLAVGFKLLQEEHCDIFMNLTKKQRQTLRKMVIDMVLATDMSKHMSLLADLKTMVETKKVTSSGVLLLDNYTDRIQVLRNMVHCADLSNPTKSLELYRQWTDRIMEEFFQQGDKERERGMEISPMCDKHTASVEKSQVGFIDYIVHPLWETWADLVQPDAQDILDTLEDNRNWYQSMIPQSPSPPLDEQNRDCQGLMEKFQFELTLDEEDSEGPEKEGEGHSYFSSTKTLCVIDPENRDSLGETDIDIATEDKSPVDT

Regarding `Cn1c(-c2ccc3c(c2)OCO3)cc(=O)c2ccccc21`, the compound was classed as inactive in experiment [1] and in [4]. In addition, the Potency is 5.01 µM (active) in experiment [2], > 20.6 µM (inactive) in experiment [5] and > 20.6 µM (inactive) in [6]. Also, the activity change, negative = inhibition in [3] was -10.6% (inactive); in [8] (at 25.7 µM (top of the series)) it was 2.22% (inactive). The Potency entry in experiment [7] and in experiment [9] was “inactive” throughout. In addition, the max response in [8] (setting [21]) is -4.86%; in [8] (setting [22]), -2.71%.

For `C#C[C@]1(O)CC[C@@H]2[C@H]3CCc4cc(OC)ccc4[C@@H]3CC[C@@]21C`, the result in experiment [1], in experiment [4] and in experiment [10] was inactive. Also, the Potency in experiment [2] is 0.501 µM (active); in experiment [5], > 20.6 µM (inactive); in experiment [6], > 20.6 µM (inactive). Also, the activity change, negative = inhibition in experiment [3] was -23.4% (inactive); in [8] (at 25.7 µM (top of the series)), -2.31% (inactive). Besides, the Potency result in experiment [7] and in experiment [9] was “inactive” each time. The figures for the max response in experiment [8] (setting [21]) and in [8] (setting [22]) were -15.5% and -16.7%, respectively.

For the compound `C=C1CC[C@H](O)C/C1=C/C=C1\CCC[C@]2(C)[C@H]1CC[C@H]2[C@@H](C)/C=C\[C@@H](C)C(C)C`, the call in [1], in [4] and in experiment [10] was inactive. Also, the Potency entry in experiment [2], in experiment [7] and in experiment [9] was “inactive” each time. The results for the activity change, negative = inhibition in [3] and in experiment [8] (at 25.7 µM (top of the series)) were 1.42% (inactive) and 0.549% (inactive), respectively. For the same compound, the Potency in experiment [5] was > 20.6 µM (inactive). The max response in experiment [8] (setting [21]) was -2.49%; in experiment [8] (setting [22]) it was -2.71%.

Take `CN(C)c1ccc(-c2nccc(NCc3ccccc3)n2)cc1`: the result in [1] and in experiment [4] was inactive. Further, the Potency in experiment [2] is 1.26 µM (active); in [5] it was > 46 µM (inactive). Besides, the activity change, negative = inhibition is -14.3% [at 7.69 µM] (inactive) in [3] and 2.02% (inactive) in [8] (at 57.5 µM (top of the series)). The Potency result in experiment [7] and in experiment [9] was “inactive” in each case. For the same compound, the max response in experiment [8] (setting [21]) was -4.09%; in experiment [8] (setting [22]), -1.11%.

Consider `NS(=O)(=O)c1cc2c(cc1Cl)N[C@@H](C(Cl)Cl)NS2(=O)=O`, for which the call in experiment [1], in experiment [4], in experiment [10] and in experiment [11] was inactive. In addition, the Potency result in [2], in experiment [7], in [9], in [12], in experiment [14] and in experiment [15] was “inactive” in each case. For the same compound, the Potency result in experiment [16], in experiment [17], in experiment [18], in experiment [19] and in experiment [20] was “inactive” throughout. The activity change, negative = inhibition in [3] is -8.61% (inactive); in experiment [8] (at 25.7 µM (top of the series)), -2.63% (inactive). Also, the max response in experiment [8] (setting [21]) and in [8] (setting [22]) was -19.9% in each case. Further, the activity, negative = inhibition in experiment [13] (parasite line A) was -8.3% (inactive); in experiment [13] (parasite line B) it was 4.19% (inactive).

On to `CC(=O)O[C@]1(C(C)=O)CC[C@@H]2[C@@H]3C=C(C)C4=CC(=O)CC[C@@]4(C)[C@H]3CC[C@]21C`, for which the compound was classed as inactive in [1], in experiment [4], in experiment [10] and in experiment [11]. For the same compound, the Potency result in experiment [2], in experiment [7], in experiment [12], in [14], in experiment [15] and in experiment [16] was “inactive” in each case. Also, the Potency result in [17], in experiment [18], in experiment [19] and in experiment [20] was “inactive” in each case. For the same compound, the activity change, negative = inhibition in experiment [3] is -7.69% (inactive); in [8] (at 25.7 µM (top of the series)), -3.56% (inactive). In addition, the Potency in experiment [5] was 0.00312 µM (active). Moreover, the max response in experiment [8] (setting [21]) was -20.2%; in experiment [8] (setting [22]), -22%. Moreover, the figures for the activity, negative = inhibition in experiment [13] (parasite line A) and in [13] (parasite line B) were -0.563% (inactive) and 2.77% (inactive), respectively.
